# In PubChem BioAssay (NCATS):
# Several values for one entry are separate records, joined by “and”; a condition that tells them apart may be missing. Identical values can stand only once. Unmarked numbers belong to inactive results. Inconclusive results are not listed. Entries that show only a call come without a potency. Activity calls are given as the source filed them. Unless noted, calls follow the shape of the dose curve; as a rule, active = well fitted curve in either direction with a large enough effect (not every such curve was filed as active); inconclusive = small, poorly fitted or top-dose-only effect, or another doubt; inactive = flat fitted curve, though single readings scatter.
# Legend:
# [1] = AP1 Signaling Pathway (AID 357); conditions: ME-180 AP-1-bla reporter, EGF-induced, beta-lactamase ratio, 5 h; at 7.69 µM (top of the series) unless noted;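 also: ME-180 reporter cells stimulated with EGF at its EC50 level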
# Summary of the method: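 Titration-series screen for positive or negative modulators of EC50 EGF-induced signaling in ME-180 cells carrying an AP-1-driven beta-lactamase reporter. After 5 hours at 37 degrees Celsius, CCF4 460nm/530nm emission ratio gave %Activity; AC50 values derived.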
# [2] = target: Cytochrome P450 1A2 (Homo sapiens) (UniProt P05177); experiment: p450-cyp1a2 (AID 410; calls by dose curve)
# Summary of the method: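 Human CYP1A2 (20nM) demethylated Luciferin-ME at its Km (100uM) in 100mM KPO4. After 10 min compound preincubation, NADPH regeneration ran the reaction 60 min at room temperature. Luciferin was read by luminescence, normalized to 57 uM furafylline.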
# [3] = NFAT Signaling Pathway (AID 444); conditions: Jurkat NFAT-bla M1, carbachol, beta-lactamase ratio, 5 h; at 7.69 µM (top of the series) unless noted;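 also: carbachol stimulus at about its EC50 of 1 µM final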
# Summary of the method: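 Jurkat cells with NFAT-driven β-lactamase reporter and co-expressed M1 receptor, stimulated with carbachol (final 1 uM, ~EC50), compound titration, 5 h at 37 °C. CCF4 loaded 1 h at RT; 460/530 nm ratio gave %activity and AC50.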
# [4] = Stat Signaling Pathway (AID 446); conditions: ME-180 SIE beta-lactamase reporter, IL-6 stimulated, 5 h; at 7.69 µM (top of the series) unless noted;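 also: ME-180 cervical cancer cells given 40 pM IL-6 alongside compound; SIE-controlled beta-lactamase reporter measured as 460/530 nm FRET emission ratio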
# Summary of the method: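 IL-6/STAT signaling read in ME-180 cells via an SIE beta-lactamase reporter. Stimulus was 40 pM IL-6 (its AC50) for 5 hrs, so both activation and inhibition register.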
# [5] = target: Glucocorticoid receptor (Homo sapiens) (UniProt P04150); experiment: GR-GFP Redistribution (AID 450;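 active = compounds whose dose series gives a full or clear partial fitted curve of increased nuclear translocation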; also: potency is read from the fitted curve at half-maximal effect); conditions: U2OS GR-GFP nuclear translocation, laser cytometry, 2 h
# [6] = target: Mitogen-activated protein kinase 10 (Mus musculus) (UniProt Q61831); experiment: JNK3 AlphaScreen Assay (AID 530);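 also: kinase came from lysate of stimulated human HepG2 cells; signal reports phosphorylation of biotinylated GST-cJun 1-79 at Ser73 with 10 µM ATP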
# Summary of the method: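 qHTS format: compounds tested as titrations against IL-1beta/TNF-alpha-activated HepG2 lysate JNK3 with biotin-GST-cJun substrate and 10 uM ATP at room temperature. Loss of anti-phospho-cJun AlphaScreen signal indicates inhibition.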
# [7] = target: 3',5'-cyclic-AMP phosphodiesterase 4B (Homo sapiens) (UniProt Q07343); experiment: qHTS Assay for Inhibitors of PDE-IV (AID 607; active = well fitted activation curve with a large enough effect in the main read-out, with a control signal flat, not every such curve was filed as active)
# Summary of the method: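 Live HEK293 cells with a modified cyclic nucleotide-gated (CNG) channel report intracellular cAMP via membrane-potential dye fluorescence (ex 535/em 590 nm). Endogenous PDE-IV was targeted. Compounds were tested at up to 22.9 uM final; RO 20-1724 100 uM served as control.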
# [8] = target: Glucocorticoid receptor (Homo sapiens) (UniProt P04150); experiment: GR-EFC Redistribution (AID 451; calls by dose curve; also: potency is read from the fitted curve at half-maximal effect); conditions: CHO-K1 GR-EFC translocation, beta-gal luminescence, 2 h
# Summary of the method: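 CHO-K1 cells expressing nuclear EA and GR-ED fragments of b-gal; compounds titrated up to 46 uM final, 2 h at 37 C. GR nuclear translocation read as complemented b-gal luminescence after 1 h RT detection.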
# [9] = target: Cytochrome P450 2C9 (Homo sapiens) (UniProt P11712); experiment: qHTS Assay for Inhibitors and Substrates of Cytochrome P450 2C9 (AID 883; active = well fitted curve in the direction sought with a large enough effect; an effect the other way counts as inactive or inconclusive; also: nearly all actives have a fitted effect of over 60% in size)
# Summary of the method: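 Signal: luciferase luminescence reporting luciferin produced by CYP2C9. Conditions: 10nM enzyme, Luciferin-H 100uM at KM, 25mM KPO4, 37C, 60 min NADPH-driven reaction. Reference: 57uM sulphaphenazole as 100% inhibition.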
# [10] = target: Guanine nucleotide-binding protein G(i) subunit alpha-1 (Homo sapiens) (UniProt P63096); experiment: qHTS Assay for Inhibitors of RGS12 GoLoco Motif Activity (Green Fluorophore) (AID 879; active = well fitted curve in the direction sought with a large enough effect; an effect the other way counts as inactive or inconclusive;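 also: negative values mean loss of peptide binding seen as reduced polarization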)
# Summary of the method: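 Fluorescence polarization assay: 50 nM Gαi1 with 10 nM FITC-labeled RGS12 GoLoco peptide in 10 mM Tris pH 7.5, 150 mM NaCl, 0.1 mM GDP, 0.05% NP40, 10 min at room temperature with compound.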
# [11] = qHTS Assay for Identification of Small Molecule Antagonists for NFkB Signaling Pathway (AID 895; active = well fitted inhibition curve with a large enough effect in the signal ratio, with a control signal flat, not every such curve was filed as active; the % refers to the signal ratio)
# Summary of the method: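 ME-180 NFkB-bla cells (beta-lactamase under NFkB response element), plated overnight, treated with compound then 10 pM TNF alpha (about EC50) for 5 hrs at 37 C. LiveBLAzer FRET read at 460/530 nm emission, 405 nm excitation.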
# [12] = target: Muscarinic acetylcholine receptor M1 (Rattus norvegicus) (UniProt P08482); experiment: qHTS Assay for Antagonists of Acetylcholine Muscarinic M1 Receptor: Kinetic Measurement of Intracellular Calcium Response (AID 943; active = well fitted curve in the direction sought with a large enough effect; an effect the other way counts as inactive or inconclusive;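 also: Fluo-4 calcium signal as peak divided by basal fluorescence over 4 min; nearly all actives have a fitted effect of over 75% in size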)
# Summary of the method: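 CHO cells stably expressing rat M1 were loaded with no-wash Fluo-4 dye for 1 h at 37C, pre-incubated 10 min with compound, then challenged with EC80 carbachol (100 nM final); kinetic calcium read 4 min, peak/basal ratio.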
# [13] = target: Muscarinic acetylcholine receptor M1 (Rattus norvegicus) (UniProt P08482); experiment: qHTS Assay for Antagonists of Acetylcholine Muscarinic M1 Receptor: Measurement of IP-One Response (AID 944; active = well fitted curve in the direction sought with a large enough effect; an effect the other way counts as inactive or inconclusive; also: nearly all actives have a fitted effect of over 75% in size)
# Summary of the method: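 CHO cells expressing rat M1 receptor, recovered overnight, were pre-incubated 10 min with compound, then stimulated 30 min with carbachol at EC80 (200 nM) in LiCl-containing buffer, pH 7.4. IP1 accumulation was read by HTRF (620/665 nm).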
# [14] = target: Pyruvate kinase (Leishmania mexicana) (UniProt Q27686); experiment: qHTS Validation Assay for Inhibitors of Leishmania Mexicana Pyruvate Kinase (AID 945; active = well fitted curve in the direction sought with a large enough effect; an effect the other way counts as inactive or inconclusive)
# Summary of the method: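 LmPYK E451W 0.2 nM; 0.5 mM PEP, 0.1 mM ADP, 7 mM MgCl2, 50 mM KCl, imidazole pH 7.2, 0.01% Tween 20, 0.05% BSA; 1 h RT; PKLight luminescence; DMSO-normalized.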
# [15] = target: Pyruvate kinase PKM (Homo sapiens) (UniProt P14618); experiment: qHTS Assay for Activators of Human Muscle Pyruvate Kinase (AID 954; active = well fitted curve in the direction sought with a large enough effect, not every such curve was filed as active)
# Summary of the method: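 Enzyme was run at intermediate activity so both inhibitors and activators could be detected. ATP formed from ADP and PEP by 0.1 nM human PKM2 during a 1 h room-temperature incubation was quantified by coupled luciferase luminescence.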
# [16] = target: Alpha-galactosidase A (Homo sapiens) (UniProt P06280); experiment: Counterscreen for Glucocerebrosidase Inhibitors: qHTS Assay for Human alpha-Galactosidase at pH 4.5 (AID 992; active = well fitted curve in the direction sought with a large enough effect; an effect the other way counts as inactive or inconclusive)
# Summary of the method: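 Read-out is 4-methylumbelliferone fluorescence (365 nm excitation, 440 nm emission) after a pH 10 NaOH/glycine stop. Reactions held 2 nM enzyme and 80 uM substrate at pH 4.5 for 20 min at room temperature.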
# [17] = target: alpha-glucosidase (Oryza sativa, rice) (UniProt Q653V4); experiment: Counterscreen for Glucocerebrosidase Inhibitors: qHTS Assay for Rice alpha-Glucosidase at pH 5.0 (AID 997; active = well fitted curve in the direction sought with a large enough effect; an effect the other way counts as inactive or inconclusive)
# Summary of the method: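 Rice alpha-glucosidase (4 nM final) with 400 uM 4-methylumbelliferyl-alpha-D-glucopyranoside in citrate buffer pH 5.0, 20 min at room temperature, stopped at pH 10; fluorescence 365/440 nm, compounds 0.7 nM–77 uM, AC50 from Hill fits.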
# [18] = target: Cytochrome P450 3A4 (Homo sapiens) (UniProt P08684); experiment: qHTS Assay for Activators of Cytochrome P450 3A4 (AID 885; active = well fitted curve in the direction sought with a large enough effect; an effect the other way counts as inactive or inconclusive; also: nearly all actives have a fitted effect of over 65% in size)
# Summary of the method: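 Quantitative HTS format: compounds preincubated with 20nM human CYP3A4 and Luciferin-PPXE substrate at KM, reaction started by NADPH regeneration, stopped after 60 min, luciferase luminescence read 20 min later.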
# [19] = qHTS Assay for Identification of Small Molecule Agonists for Thrombopoietin (TPO) Signaling Pathway (AID 917; active = well fitted curve in the direction sought with a large enough effect; an effect the other way counts as inactive or inconclusive)
# Summary of the method: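 IL-3-dependent murine pro-B Ba/F3 cells, stably transfected with human TPO receptor and GpIIb-promoter luciferase, are incubated 24 hrs at 37 C with test compound and 26 pM TPO; luciferase signal is read after 10 min at room temperature.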
# [20] = target: Cytochrome P450 2C19 (Homo sapiens) (UniProt P33261); experiment: qHTS Assay for Inhibitors and Substrates of Cytochrome P450 2C19 (AID 899; active = well fitted curve in the direction sought with a large enough effect; an effect the other way counts as inactive or inconclusive; also: nearly all actives have a fitted effect of over 60% in size)
# Summary of the method: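 Signal comes from luciferase acting on luciferin released by CYP2C19-mediated hydroxylation of Luciferin-H EGE, 10uM (KM). Assay mix: 5nM enzyme, 50mM KPO4; 60 min at 37C with NADPH regeneration. Data normalized against 57uM ketoconazole.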
# Sequence of Pyruvate kinase PKM (Homo sapiens) (P14618 whole entry, looked up): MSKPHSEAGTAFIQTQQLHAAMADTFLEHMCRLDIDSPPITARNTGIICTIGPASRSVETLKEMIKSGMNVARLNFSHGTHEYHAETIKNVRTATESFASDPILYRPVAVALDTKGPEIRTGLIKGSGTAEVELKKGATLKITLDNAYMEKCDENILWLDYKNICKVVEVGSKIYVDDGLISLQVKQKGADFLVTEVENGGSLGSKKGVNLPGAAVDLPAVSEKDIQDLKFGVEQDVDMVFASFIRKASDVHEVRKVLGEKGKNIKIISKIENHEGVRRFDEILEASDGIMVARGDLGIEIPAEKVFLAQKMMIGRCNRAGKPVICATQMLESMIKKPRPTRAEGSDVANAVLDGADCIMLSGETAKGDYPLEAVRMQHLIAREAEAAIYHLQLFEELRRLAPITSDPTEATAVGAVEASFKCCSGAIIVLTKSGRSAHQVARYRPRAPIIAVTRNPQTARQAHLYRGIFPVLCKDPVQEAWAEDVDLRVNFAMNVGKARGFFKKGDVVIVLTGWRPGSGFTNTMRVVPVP
# Sequence of Muscarinic acetylcholine receptor M1 (Rattus norvegicus) (P08482 whole entry, looked up): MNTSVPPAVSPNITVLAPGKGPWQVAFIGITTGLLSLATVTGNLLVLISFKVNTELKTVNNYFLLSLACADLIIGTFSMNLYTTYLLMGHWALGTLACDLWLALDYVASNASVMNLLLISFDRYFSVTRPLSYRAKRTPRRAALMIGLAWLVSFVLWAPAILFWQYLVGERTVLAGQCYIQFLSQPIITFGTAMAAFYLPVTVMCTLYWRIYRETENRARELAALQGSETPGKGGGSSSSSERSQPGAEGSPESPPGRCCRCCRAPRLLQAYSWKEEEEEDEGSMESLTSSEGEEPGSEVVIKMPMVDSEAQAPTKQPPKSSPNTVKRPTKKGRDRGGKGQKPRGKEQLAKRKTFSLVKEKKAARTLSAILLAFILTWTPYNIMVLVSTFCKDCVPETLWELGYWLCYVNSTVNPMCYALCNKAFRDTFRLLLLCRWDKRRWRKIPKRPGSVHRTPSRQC
# Sequence of Cytochrome P450 2C19 (Homo sapiens) (P33261 whole entry, looked up): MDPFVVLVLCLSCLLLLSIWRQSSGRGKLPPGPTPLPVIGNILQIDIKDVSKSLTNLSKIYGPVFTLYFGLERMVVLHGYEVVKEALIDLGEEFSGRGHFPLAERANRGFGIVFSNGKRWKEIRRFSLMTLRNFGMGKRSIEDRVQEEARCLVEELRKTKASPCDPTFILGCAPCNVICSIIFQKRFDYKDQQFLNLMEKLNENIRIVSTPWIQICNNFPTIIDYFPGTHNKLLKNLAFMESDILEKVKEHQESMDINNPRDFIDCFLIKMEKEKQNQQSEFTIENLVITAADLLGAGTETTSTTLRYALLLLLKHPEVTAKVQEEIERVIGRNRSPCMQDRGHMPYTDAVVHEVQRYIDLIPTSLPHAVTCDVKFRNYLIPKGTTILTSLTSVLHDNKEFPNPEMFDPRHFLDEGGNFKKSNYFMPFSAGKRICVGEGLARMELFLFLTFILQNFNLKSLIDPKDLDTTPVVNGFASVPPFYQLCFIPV
# Sequence of Cytochrome P450 1A2 (Homo sapiens) (P05177 whole entry, looked up): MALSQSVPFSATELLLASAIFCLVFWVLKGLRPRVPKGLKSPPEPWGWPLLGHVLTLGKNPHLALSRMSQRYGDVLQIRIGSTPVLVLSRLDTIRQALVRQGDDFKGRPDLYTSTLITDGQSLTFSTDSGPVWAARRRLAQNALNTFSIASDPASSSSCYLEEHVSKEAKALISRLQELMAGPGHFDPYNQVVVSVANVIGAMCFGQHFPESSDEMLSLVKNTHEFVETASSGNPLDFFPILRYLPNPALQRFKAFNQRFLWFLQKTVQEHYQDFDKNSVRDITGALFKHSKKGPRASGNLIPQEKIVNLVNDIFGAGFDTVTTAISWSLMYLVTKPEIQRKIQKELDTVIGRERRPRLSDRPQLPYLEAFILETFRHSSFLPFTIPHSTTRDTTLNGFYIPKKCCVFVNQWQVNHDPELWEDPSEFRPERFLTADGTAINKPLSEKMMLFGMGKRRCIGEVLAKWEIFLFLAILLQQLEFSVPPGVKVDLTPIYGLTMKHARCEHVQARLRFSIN
# Sequence of Guanine nucleotide-binding protein G(i) subunit alpha-1 (Homo sapiens) (P63096 whole entry, looked up): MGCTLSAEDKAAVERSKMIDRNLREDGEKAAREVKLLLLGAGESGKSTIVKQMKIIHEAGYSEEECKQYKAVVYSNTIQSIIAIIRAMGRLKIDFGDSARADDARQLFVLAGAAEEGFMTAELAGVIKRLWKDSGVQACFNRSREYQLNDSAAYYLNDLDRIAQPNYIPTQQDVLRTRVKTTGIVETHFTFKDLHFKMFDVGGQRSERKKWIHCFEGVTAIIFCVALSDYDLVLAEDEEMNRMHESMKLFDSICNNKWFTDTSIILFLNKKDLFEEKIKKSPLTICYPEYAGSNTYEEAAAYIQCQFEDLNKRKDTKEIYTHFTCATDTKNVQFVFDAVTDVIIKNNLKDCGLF
# Sequence of Pyruvate kinase (Leishmania mexicana) (Q27686 2-499 E452W): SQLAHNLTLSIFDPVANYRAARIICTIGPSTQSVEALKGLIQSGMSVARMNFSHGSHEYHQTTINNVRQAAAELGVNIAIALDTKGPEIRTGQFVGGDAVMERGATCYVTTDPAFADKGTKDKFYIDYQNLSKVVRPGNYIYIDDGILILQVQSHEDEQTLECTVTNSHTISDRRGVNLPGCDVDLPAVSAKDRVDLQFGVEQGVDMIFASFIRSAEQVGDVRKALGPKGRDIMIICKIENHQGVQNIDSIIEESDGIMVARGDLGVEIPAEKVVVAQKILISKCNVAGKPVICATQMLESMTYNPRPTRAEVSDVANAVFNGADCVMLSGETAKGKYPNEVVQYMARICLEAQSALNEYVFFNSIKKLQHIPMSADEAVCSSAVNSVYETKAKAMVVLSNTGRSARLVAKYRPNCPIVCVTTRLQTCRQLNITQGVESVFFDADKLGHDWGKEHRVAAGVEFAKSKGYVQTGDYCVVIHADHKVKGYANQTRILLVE
# Sequence of Cytochrome P450 2C9 (Homo sapiens) (P11712 whole entry, looked up): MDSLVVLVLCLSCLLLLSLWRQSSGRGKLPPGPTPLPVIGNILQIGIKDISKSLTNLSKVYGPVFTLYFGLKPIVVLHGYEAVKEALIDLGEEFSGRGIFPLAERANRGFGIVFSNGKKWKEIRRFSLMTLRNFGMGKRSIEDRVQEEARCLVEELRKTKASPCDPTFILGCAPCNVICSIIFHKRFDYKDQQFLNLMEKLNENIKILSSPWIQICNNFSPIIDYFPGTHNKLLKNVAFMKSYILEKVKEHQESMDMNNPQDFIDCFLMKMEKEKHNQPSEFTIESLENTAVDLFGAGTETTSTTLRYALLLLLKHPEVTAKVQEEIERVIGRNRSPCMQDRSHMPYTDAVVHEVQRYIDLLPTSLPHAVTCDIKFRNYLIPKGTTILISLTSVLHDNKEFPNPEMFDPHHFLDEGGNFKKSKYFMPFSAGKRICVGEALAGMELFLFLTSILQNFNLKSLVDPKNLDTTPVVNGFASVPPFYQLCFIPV
# Sequence of 3',5'-cyclic-AMP phosphodiesterase 4B (Homo sapiens) (Q07343 whole entry, looked up): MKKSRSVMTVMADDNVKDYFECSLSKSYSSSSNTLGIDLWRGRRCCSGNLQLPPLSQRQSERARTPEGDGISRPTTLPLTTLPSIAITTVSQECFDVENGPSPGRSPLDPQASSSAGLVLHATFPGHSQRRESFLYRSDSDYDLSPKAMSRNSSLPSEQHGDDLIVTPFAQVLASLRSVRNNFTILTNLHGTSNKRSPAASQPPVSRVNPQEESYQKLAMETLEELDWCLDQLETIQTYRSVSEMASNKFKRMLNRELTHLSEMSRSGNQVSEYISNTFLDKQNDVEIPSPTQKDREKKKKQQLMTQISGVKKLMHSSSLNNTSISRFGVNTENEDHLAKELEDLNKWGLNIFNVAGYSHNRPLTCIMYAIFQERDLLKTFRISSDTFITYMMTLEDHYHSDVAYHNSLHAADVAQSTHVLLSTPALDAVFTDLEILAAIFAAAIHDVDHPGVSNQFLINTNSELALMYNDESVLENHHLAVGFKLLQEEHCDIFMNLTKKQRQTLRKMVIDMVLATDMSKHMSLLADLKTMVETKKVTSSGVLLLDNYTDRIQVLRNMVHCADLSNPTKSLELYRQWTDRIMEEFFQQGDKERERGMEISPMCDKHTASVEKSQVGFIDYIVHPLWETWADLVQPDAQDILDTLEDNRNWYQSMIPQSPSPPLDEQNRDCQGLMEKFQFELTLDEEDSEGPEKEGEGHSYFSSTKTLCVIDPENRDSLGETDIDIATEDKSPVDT
# Sequence of Alpha-galactosidase A (Homo sapiens) (P06280 whole entry, looked up): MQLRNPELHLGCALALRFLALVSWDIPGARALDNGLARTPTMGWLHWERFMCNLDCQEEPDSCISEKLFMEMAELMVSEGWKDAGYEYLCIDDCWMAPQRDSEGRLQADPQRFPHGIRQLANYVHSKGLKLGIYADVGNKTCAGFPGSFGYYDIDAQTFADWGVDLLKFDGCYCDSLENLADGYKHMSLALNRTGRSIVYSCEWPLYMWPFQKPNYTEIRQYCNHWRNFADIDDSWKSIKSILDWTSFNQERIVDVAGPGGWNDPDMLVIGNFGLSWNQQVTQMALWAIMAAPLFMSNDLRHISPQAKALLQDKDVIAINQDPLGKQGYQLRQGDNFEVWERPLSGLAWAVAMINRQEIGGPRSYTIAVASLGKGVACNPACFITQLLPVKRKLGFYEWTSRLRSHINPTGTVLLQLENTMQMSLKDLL
SMILES,"activity change, negative = inhibition [1]",Potency [2],"activity change, negative = inhibition [3]","activity, negative = inhibition [4]",Potency [5],Potency [6],Potency [7],Potency [8],Potency [9],outcome [10],Potency [11],Potency [12],Potency [13],outcome [14],outcome [15],outcome [16],Potency [17],Potency [18],outcome [19],Potency [20]
O=C(O)/C(=C\c1ccccc1)c1ccccc1,3.72%,inactive,1.44%,-0.514%,> 46 µM,inactive,inactive,,,,,,,,,,,,,
CC[C@@H]1CN2CCc3cc(OC)c(OC)cc3[C@H]2C[C@@H]1C[C@H]1NCCc2cc(OC)c(OC)cc21,-115% [at 17.2 µM] (active),inactive,-120% [at 17.2 µM] (active),-94.8% [at 17.2 µM] (active),> 20.6 µM and > 46 µM,,,> 20.6 µM and > 46 µM,inactive,,,,,,,,,,,
CC(C)[C@H]1C(=O)C(C(N)=O)=C(O)[C@]2(O)C(=O)C3=C(O)c4c(O)ccc(N(C)C)c4C[C@H]3C[C@@H]12,0.478% [at 38 µM],inactive,8.64% [at 38 µM],1.38% [at 38 µM],> 46 µM,,inactive,> 46 µM,,inactive,inactive,inactive,inactive,inactive,inactive,inactive,inactive,,,
C[C@@H]1C[C@H]2[C@H]3C[C@@H](F)C4=CC(=O)C=C[C@]4(C)[C@@]3(Cl)[C@@H](O)C[C@@]2(C)[C@@H]1C(=O)COC(=O)C(C)(C)C,-11.4% [at 17.2 µM],inactive,-26.1% [at 17.2 µM],-9.29% [at 17.2 µM],,inactive,inactive,,,,,,,,,,,inactive,,
CC[C@@H]1CN2CCc3cc(OC)c(OC)cc3[C@H]2C[C@@H]1C[C@@H]1NCCc2cc(OC)c(OC)cc21,-110% [at 38 µM] (active),inactive,-112% [at 38 µM] (active),-52.6% [at 38 µM] (active),> 46 µM,,,> 46 µM,,,,,inactive,inactive,inactive,inactive,inactive,,,
Nc1ncnc2c1nc(Br)n2[C@@H]1O[C@H]2COP(=O)(O)O[C@@H]2[C@H]1O,-7.65% [at 38 µM],inactive,6.13% [at 38 µM],4.8% [at 38 µM],2.43 µM (active),inactive,inactive,,,inactive,inactive,inactive,inactive,inactive,inactive,inactive,inactive,,inactive,
CSc1nc(N)c2ncn([C@@H]3O[C@@H](COP(=O)(O)OP(=O)(O)O)[C@@H](O)[C@H]3O)c2n1,22.9% [at 38 µM],inactive,6.32% [at 38 µM],5.34% [at 38 µM],> 46 µM,,inactive,> 46 µM,,inactive,inactive,,inactive,,inactive,inactive,,,inactive,
CC(C)(C)c1onc(OCP(=O)(O)O)c1C[C@@H](N)C(=O)O,-0.711% [at 38 µM],inactive,8.86% [at 38 µM],-10.4% [at 38 µM],> 46 µM,,inactive,> 46 µM,,inactive,inactive,inactive,inactive,,inactive,inactive,inactive,,inactive,
OC[C@@H]1O[C@H](O)[C@@H](Cl)[C@H](O)[C@@H]1O,-0.164% [at 38 µM],inactive,4.5% [at 38 µM],14% [at 38 µM],> 46 µM,,inactive,> 46 µM,,inactive,,inactive,inactive,inactive,inactive,inactive,,,inactive,
N[C@@H](C(=O)O)[C@H](O)C(=O)O,-4.8% [at 38 µM],inactive,-3.19% [at 38 µM],8.48% [at 38 µM],> 46 µM,,inactive,> 46 µM,inactive,,,,,,,,,,,
CC(=O)OCC(=O)[C@@]1(O)CC[C@@H]2[C@@H]3CCC4=CC(=O)CC[C@@]4(C)[C@H]3C(=O)C[C@]21C,4.78% [at 38 µM],inactive,5.8% [at 38 µM],-12.6% [at 38 µM],,inactive,inactive,> 46 µM,inactive,,,,,,,,,,,inactive
C[N@+]1(CCC(=O)c2ccccc2)CC[C@H]2CC[C@H](C2)C1,2.46%,inactive,3.4%,1.34%,> 46 µM,,inactive,> 9.22 µM,,,,,,,,,,,,inactive
CCn1cc(C(=O)O)c(=O)c2ccc(Cc3ccccc3)nc21,-7.45% [at 38 µM],inactive,2.79% [at 38 µM],8.13% [at 38 µM],> 46 µM,,,> 46 µM,,,,,,,,,,,,inactive
